Source: the supplement of paper PMC10849652
About 8,800 targets were measured; listed, in parts, are those with a hit and a random draw of the rest. About 0.5% of all pairs of compound and target were hits.

What was measured:
Experiment in all cases: log2 fold change, soluble protein after heating vs DMSO (PISA); higher = thermal stabilisation; K562 lysate, 10 uM; active = over 0.2 and 3.5 SD of the protein, either way, in both replicates (recomputed)
erlotinib = compound: C#Cc1cccc(Nc2ncnc3cc(OCCOC)c(OCCOC)cc23)c1 [erlotinib]
Method in brief: (§1)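 Quantification was by TMTpro 16plex LC-MS/MS with equalised channel sums, applied to the supernatant after 21,000xg for 90 min. Samples were crude K562 extract at 1 mg/mL protein in PBS pH 7.4 with 1 mM MgCl2, treated with 10 μM compound for 30 min, heated for 3 min across 48°C-58°C, pooled and brought to 0.5% NP-40 at 4°C. Values are log-two fold changes in thermal stability relative to solvent controls, from duplicates.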

[1] = compound: C/C(=N\NC(=O)C1=CC(=CC=C1)S(=O)(=O)N2CCOCC2)/C3=C(C=CC(=C3)Cl)O
Method in brief: as §1

[2] = compound: C1=CC(=CC=C1C2=NC3=C(N2)C=C(C=C3)C(=O)N)OC4=CC=C(C=C4)Cl
Method in brief: as §1

[3] = compound: C1=CC2=C(C=CC(=C2)/C=C\3/C(=O)NC(=NCC4=CC=CS4)S3)N=C1
Method in brief: as §1

[4] = compound: C1=CC2=NC=CN=C2C=C1/C=C/3\C(=O)NC(=O)S3
Method in brief: as §1

[5] = compound: C1=CC=C(C=C1)C2=NC(=C(N2)C3=CC=NC=C3)C4=CC(=C(C=C4)Cl)O
Method in brief: as §1

[6] = compound: C1=CC=C2C(=C1)C3=NNC4=CC=CC(=C43)C2=O
Method in brief: as §1

[7] = compound: C1CCN(C1)C(=O)NC2=CC=CC(=C2)NC3=NC=C(C(=N3)NCCC4=CN=CN4)Br
Method in brief: as §1

[8] = compound: C1CN(CCC1(CC2=CC=C(C=C2)Cl)N)C3=NC=NC4=C3C=CN4
Method in brief: as §1

IRAK-1-4 Inhibitor I = compound: C1COCCN1CCN2C3=CC=CC=C3N=C2NC(=O)C4=CC(=CC=C4)[N+](=O)[O-] [IRAK-1-4 Inhibitor I]
Method in brief: as §1

ibrutinib = compound: C=CC(=O)N1CCC[C@@H](n2nc(-c3ccc(Oc4ccccc4)cc3)c3c(N)ncnc32)C1 [ibrutinib]
Method in brief: as §1

[9] = compound: CC(=O)c1cnc2ccc(-c3cc(Cl)c(O)c(Cl)c3)nc2c1N[C@H]1CC[C@H](CN(C)C)CC1
Method in brief: as §1

ralimetinib = compound: CC(C)(C)Cn1c(N)nc2ccc(-c3[nH]c(C(C)(C)C)nc3-c3ccc(F)cc3)nc21 [ralimetinib]
Method in brief: as §1

[10] = compound: CC(C)(O)CC(=O)NCCn1ccc2ncnc(Nc3ccc(Oc4cccc(C(F)(F)F)c4)c(Cl)c3)c21
Method in brief: as §1

[11] = compound: CC(C)C1=C2N=C(C=C(N2N=C1)NCC3=CC=CC=C3)NCCCCCCN
Method in brief: as §1

[12] = compound: CC1=C(C(CC(=O)N1)C2=CC=C(C=C2)C(F)(F)F)C(=O)NC3=C(C=C4C(=C3)C=NN4)F
Method in brief: as §1

[13] = compound: CC1=C(C2=C(C=C1)C(=O)C3=CC=CC=C3N2CCCN)C
Method in brief: as §1

[14] = compound: CC1=C(C=C(C=C1)NC(=O)C2=CC(=CC=C2)C(C)(C)C#N)NC3=CC4=C(C=C3)N=CN(C4=O)C
Method in brief: as §1

[15] = compound: CC1=C(C=C(C=C1)NC(=O)C2=CC(=CC=C2)N(C)C)NC(=O)C3=CC=C(C=C3)O
Method in brief: as §1

[16] = compound: CC1=CC=C(C=C1)SC2=C3C=C(SC3=CN=C2)C(=O)N
Method in brief: as §1

Measured: log2 fold change

ABHD11 (UniProt Q8NFV4)
inactive: erlotinib -0.064 | [1] -0.049 | [2] 0.001 | [3] 0.057 | [4] -0.008 | [5] 0.171 | [6] 0.011 | [7] -0.047 | [8] 0.015 | IRAK-1-4 Inhibitor I -0.014 | ibrutinib -0.012 | [9] 0.057 | ralimetinib -0.04 | [10] -0.048 | [11] -0.2 | [12] 0.018 | [13] -0.241 | [14] -0.013 | [15] 0 | [16] -0.017

AFF4 (UniProt Q9UHB7)
inactive: erlotinib -0.003 | [1] -0.152 | [2] 0.007 | [3] -0.063 | [4] 0.021 | [5] 0.048 | [6] 0.003 | [7] 0.032 | [8] 0.016 | IRAK-1-4 Inhibitor I -0.031 | ibrutinib 0.172 | [9] -0.009 | ralimetinib -0.049 | [10] 0.033 | [11] -0.008 | [12] -0.028 | [13] -0.047 | [14] 0.009 | [15] 0.002 | [16] 0.024

AP1G2 (UniProt O75843)
UniProt O75843, sequence (O75843 whole entry, looked up): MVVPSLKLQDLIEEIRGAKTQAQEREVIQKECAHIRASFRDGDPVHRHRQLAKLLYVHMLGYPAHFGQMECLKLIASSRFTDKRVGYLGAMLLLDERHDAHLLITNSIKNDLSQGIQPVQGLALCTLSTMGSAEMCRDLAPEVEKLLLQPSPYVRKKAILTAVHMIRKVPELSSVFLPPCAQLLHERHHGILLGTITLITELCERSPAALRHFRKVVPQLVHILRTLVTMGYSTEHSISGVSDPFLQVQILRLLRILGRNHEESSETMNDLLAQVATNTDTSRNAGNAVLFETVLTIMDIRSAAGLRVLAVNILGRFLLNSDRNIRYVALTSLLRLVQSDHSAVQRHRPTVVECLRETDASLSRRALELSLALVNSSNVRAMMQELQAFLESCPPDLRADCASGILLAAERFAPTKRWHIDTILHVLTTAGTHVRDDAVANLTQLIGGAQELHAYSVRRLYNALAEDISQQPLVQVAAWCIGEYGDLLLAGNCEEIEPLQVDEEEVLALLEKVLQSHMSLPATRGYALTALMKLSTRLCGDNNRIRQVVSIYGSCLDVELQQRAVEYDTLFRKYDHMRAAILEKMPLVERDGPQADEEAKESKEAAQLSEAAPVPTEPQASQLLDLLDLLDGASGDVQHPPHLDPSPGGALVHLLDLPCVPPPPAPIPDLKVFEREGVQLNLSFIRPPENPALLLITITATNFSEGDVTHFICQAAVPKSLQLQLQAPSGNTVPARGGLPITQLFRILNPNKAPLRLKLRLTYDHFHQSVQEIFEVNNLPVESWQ
inactive: erlotinib 0.052 | [1] 0.016 | [2] 0.068 | [3] -0.116 | [4] -0.07 | [5] 0 | [6] 0.001 | [7] -0.003 | [8] 0.034 | IRAK-1-4 Inhibitor I -0.007 | ibrutinib 0.012 | [9] -0.087 | ralimetinib 0.069 | [10] 0.013 | [11] -0.121 | [12] -0.109 | [13] -0.156 | [14] -0.011 | [15] 0.023 | [16] -0.027

AMPD3 isoform 4 (UniProt Q01432)
UniProt Q01432, sequence (Q01432 whole entry, looked up): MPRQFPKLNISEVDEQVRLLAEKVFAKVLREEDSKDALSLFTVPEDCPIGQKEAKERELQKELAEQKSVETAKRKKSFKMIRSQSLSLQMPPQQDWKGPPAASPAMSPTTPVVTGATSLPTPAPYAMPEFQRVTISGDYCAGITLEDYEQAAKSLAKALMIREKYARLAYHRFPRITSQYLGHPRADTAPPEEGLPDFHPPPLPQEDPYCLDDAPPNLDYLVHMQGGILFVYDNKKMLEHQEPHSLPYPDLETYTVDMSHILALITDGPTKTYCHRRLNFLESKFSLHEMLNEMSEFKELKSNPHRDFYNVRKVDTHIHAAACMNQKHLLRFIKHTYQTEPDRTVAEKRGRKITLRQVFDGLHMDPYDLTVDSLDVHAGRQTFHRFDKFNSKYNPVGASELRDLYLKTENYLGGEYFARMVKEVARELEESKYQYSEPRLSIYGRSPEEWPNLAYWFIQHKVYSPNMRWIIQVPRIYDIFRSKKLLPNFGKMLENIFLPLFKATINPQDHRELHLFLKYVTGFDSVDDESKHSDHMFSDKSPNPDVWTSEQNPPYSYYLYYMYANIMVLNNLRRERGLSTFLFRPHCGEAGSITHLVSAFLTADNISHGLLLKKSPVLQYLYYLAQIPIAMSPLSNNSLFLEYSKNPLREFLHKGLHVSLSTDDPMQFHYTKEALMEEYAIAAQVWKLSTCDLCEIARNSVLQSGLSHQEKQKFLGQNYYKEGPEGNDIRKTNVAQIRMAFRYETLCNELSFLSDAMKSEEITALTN
inactive: erlotinib 0 | [1] 0.048 | [2] 0.031 | [3] 0.007 | [4] -0.072 | [5] -0.004 | [6] 0.027 | [7] -0.002 | [8] -0.002 | IRAK-1-4 Inhibitor I 0.015 | ibrutinib 0.05 | [9] 0.001 | ralimetinib 0.037 | [10] -0.041 | [11] -0.019 | [12] -0.029 | [13] 0.011 | [14] 0.006 | [15] -0.004 | [16] -0.005

ACAA1 (UniProt P09110)
inactive: erlotinib 0.03 | [1] -0.455 | [2] 0.041 | [3] 0.015 | [4] 0.03 | [5] -0.036 | [6] 0.016 | [7] 0.014 | [8] -0.024 | IRAK-1-4 Inhibitor I -0.006 | ibrutinib 0.046 | [9] -0.012 | ralimetinib -0.054 | [10] -0.003 | [11] 0 | [12] -0.02 | [13] -0.016 | [14] 0.044 | [15] 0.001 | [16] -0.007

ACBD6 (UniProt Q9BR61)
UniProt Q9BR61, sequence (Q9BR61 whole entry, looked up): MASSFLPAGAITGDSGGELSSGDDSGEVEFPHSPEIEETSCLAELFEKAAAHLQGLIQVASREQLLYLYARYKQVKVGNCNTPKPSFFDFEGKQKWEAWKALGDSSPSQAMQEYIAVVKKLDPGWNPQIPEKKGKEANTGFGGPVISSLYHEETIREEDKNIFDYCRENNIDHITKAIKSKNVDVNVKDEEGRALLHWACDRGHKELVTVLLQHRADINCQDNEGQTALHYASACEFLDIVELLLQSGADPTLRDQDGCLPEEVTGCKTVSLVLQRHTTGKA
inactive: erlotinib 0.013 | [1] -0.059 | [2] 0.029 | [3] 0.024 | [4] -0.032 | [5] -0.014 | [6] -0.075 | [7] -0.044 | [8] -0.01 | IRAK-1-4 Inhibitor I 0.019 | ibrutinib 0.007 | [9] 0.038 | ralimetinib 0.012 | [10] -0.039 | [11] 0.002 | [12] 0.034 | [13] 0.001 | [14] 0.062 | [15] 0.027 | [16] -0.057

AIFM2 (UniProt Q9BRQ8)
UniProt Q9BRQ8, sequence (Q9BRQ8 whole entry, looked up): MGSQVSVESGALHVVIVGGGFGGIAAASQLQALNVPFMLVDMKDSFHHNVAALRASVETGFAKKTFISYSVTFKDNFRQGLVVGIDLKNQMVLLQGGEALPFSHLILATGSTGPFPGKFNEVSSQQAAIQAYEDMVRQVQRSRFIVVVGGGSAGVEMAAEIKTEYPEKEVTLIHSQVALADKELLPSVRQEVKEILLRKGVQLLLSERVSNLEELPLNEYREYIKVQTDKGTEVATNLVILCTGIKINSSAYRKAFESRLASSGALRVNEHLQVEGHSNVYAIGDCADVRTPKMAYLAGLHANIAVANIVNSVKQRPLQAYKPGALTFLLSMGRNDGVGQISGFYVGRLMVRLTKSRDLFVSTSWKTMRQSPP
active: [10] 0.643
inactive: erlotinib -0.094 | [1] 0 | [2] 0.224 | [3] 0.071 | [4] -0.117 | [5] 0.117 | [6] 0.068 | [7] -0.025 | [8] 0.018 | IRAK-1-4 Inhibitor I -0.01 | ibrutinib -0.016 | [9] -0.075 | ralimetinib 0.028 | [11] 0.275 | [12] -0.033 | [13] -0.161 | [14] -0.04 | [15] -0.051 | [16] 0.024

AKR1C3 (UniProt P42330)
UniProt P42330, sequence (P42330 whole entry, looked up): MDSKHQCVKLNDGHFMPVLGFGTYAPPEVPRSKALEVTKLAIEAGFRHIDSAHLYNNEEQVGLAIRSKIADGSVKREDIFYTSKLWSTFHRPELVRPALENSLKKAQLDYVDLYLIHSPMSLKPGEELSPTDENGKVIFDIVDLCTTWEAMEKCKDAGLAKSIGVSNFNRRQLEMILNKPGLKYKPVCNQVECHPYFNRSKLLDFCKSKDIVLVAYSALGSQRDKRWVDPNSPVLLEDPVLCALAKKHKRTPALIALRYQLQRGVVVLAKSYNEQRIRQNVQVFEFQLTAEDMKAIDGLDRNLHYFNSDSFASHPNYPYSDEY
inactive: erlotinib 0.002 | [1] 0.023 | [2] -0.1 | [3] 0.029 | [4] 0.008 | [6] 0.024 | [7] 0.05 | [8] 0.029 | IRAK-1-4 Inhibitor I -0.017 | ibrutinib -0.033 | [9] 0.016 | ralimetinib -0.028 | [10] -0.003 | [11] -0.039 | [12] 0.011 | [14] 0.02 | [15] -0.035 | [16] 0.001
active: [5] 0.3 | [13] 0.247

AHCYL1 (UniProt O43865)
inactive: erlotinib -0.015 | [1] 0.018 | [2] -0.034 | [3] -0.009 | [4] -0.006 | [5] 0.008 | [6] -0.073 | [7] -0.024 | [8] 0.009 | IRAK-1-4 Inhibitor I 0.007 | ibrutinib 0.014 | [9] -0.02 | ralimetinib -0.004 | [10] 0.022 | [11] 0.003 | [12] 0.016 | [13] -0.065 | [14] -0.028 | [15] 0.009 | [16] 0.021

ALDH18A1 (UniProt P54886)
inactive: erlotinib 0.029 | [1] -0.039 | [2] -0.017 | [3] 0.02 | [4] -0.015 | [5] -0.016 | [6] -0.025 | [7] -0.022 | [8] 0.001 | IRAK-1-4 Inhibitor I -0.006 | ibrutinib 0.006 | [9] 0.007 | ralimetinib 0.021 | [10] -0.015 | [11] -0.001 | [12] -0.02 | [13] 0.001 | [14] 0.022 | [15] 0.016 | [16] -0.018

ABHD12 isoform 2 (UniProt Q8N2K0)
UniProt Q8N2K0, sequence (Q8N2K0 whole entry, looked up): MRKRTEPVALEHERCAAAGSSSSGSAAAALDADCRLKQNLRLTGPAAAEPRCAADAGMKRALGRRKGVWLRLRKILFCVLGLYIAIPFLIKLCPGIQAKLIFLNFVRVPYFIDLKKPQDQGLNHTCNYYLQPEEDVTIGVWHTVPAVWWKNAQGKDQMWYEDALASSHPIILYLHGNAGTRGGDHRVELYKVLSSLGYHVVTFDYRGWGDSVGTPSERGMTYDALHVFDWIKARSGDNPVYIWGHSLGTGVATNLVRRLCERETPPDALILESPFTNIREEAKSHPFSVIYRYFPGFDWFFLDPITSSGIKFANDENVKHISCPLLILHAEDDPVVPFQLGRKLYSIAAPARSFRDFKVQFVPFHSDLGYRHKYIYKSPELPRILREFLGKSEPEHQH
inactive: erlotinib -0.027 | [1] -0.031 | [2] -0.062 | [3] 0.074 | [4] 0.037 | [5] -0.064 | [6] 0 | [7] -0.03 | [8] 0.048 | IRAK-1-4 Inhibitor I 0.014 | ibrutinib -0.039 | [9] -0.03 | ralimetinib 0.043 | [10] -0.014 | [11] 0.05 | [12] 0.052 | [13] 0.021 | [14] 0.022 | [15] -0.05 | [16] 0.033

APOBEC3C (UniProt Q9NRW3)
UniProt Q9NRW3, sequence (Q9NRW3 whole entry, looked up): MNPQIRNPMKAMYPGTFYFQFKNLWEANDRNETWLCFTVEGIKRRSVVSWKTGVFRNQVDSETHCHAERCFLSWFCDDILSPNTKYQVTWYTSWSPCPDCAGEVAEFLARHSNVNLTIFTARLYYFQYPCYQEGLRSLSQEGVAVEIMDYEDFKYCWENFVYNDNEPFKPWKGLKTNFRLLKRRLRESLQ
inactive: erlotinib 0.054 | [1] 0.058 | [2] -0.029 | [3] 0.066 | [4] 0.056 | [5] -0.017 | [6] 0.015 | [7] 0.031 | [8] -0.003 | IRAK-1-4 Inhibitor I 0.038 | ibrutinib -0.024 | [9] -0.047 | ralimetinib 0.005 | [10] -0.051 | [11] -0.01 | [12] 0 | [13] -0.025 | [14] 0.046 | [15] 0.019 | [16] -0.01

ACLY (UniProt P53396)
inactive: erlotinib -0.006 | [1] 0.037 | [2] -0.018 | [3] -0.013 | [4] -0.011 | [5] -0.016 | [6] -0.018 | [7] 0.002 | [8] 0.019 | IRAK-1-4 Inhibitor I -0.01 | ibrutinib -0.002 | [9] 0.003 | ralimetinib 0.001 | [10] -0.011 | [11] 0.02 | [12] -0.02 | [13] 0.014 | [14] -0.014 | [15] -0.012 | [16] 0.054

ANAPC7 (UniProt Q9UJX3)
UniProt Q9UJX3, sequence (Q9UJX3 whole entry, looked up): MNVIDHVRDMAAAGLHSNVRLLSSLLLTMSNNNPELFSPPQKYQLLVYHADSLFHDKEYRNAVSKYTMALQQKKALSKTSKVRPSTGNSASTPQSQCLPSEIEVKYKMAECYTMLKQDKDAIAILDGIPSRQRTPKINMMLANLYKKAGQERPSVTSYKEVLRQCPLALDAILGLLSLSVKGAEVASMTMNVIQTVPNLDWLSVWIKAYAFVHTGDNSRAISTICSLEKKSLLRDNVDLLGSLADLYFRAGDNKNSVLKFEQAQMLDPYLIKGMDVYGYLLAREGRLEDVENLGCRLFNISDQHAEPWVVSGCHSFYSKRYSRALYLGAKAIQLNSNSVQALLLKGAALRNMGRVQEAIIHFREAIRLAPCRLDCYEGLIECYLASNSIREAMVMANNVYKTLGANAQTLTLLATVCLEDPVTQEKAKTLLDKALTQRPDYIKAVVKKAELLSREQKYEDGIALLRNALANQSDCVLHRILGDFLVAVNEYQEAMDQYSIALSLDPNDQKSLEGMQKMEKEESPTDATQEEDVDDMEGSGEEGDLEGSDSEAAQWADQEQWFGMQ
inactive: erlotinib -0.001 | [1] 0.006 | [2] 0.002 | [3] 0.024 | [4] -0.016 | [5] 0.003 | [6] 0.027 | [7] 0 | [8] -0.017 | IRAK-1-4 Inhibitor I 0.005 | ibrutinib -0.007 | [9] 0.002 | ralimetinib 0.015 | [10] -0.009 | [11] 0.001 | [12] 0.01 | [13] 0.002 | [14] 0.022 | [15] 0.023 | [16] 0.01

ASPH (UniProt Q12797)
UniProt Q12797, sequence (Q12797 whole entry, looked up): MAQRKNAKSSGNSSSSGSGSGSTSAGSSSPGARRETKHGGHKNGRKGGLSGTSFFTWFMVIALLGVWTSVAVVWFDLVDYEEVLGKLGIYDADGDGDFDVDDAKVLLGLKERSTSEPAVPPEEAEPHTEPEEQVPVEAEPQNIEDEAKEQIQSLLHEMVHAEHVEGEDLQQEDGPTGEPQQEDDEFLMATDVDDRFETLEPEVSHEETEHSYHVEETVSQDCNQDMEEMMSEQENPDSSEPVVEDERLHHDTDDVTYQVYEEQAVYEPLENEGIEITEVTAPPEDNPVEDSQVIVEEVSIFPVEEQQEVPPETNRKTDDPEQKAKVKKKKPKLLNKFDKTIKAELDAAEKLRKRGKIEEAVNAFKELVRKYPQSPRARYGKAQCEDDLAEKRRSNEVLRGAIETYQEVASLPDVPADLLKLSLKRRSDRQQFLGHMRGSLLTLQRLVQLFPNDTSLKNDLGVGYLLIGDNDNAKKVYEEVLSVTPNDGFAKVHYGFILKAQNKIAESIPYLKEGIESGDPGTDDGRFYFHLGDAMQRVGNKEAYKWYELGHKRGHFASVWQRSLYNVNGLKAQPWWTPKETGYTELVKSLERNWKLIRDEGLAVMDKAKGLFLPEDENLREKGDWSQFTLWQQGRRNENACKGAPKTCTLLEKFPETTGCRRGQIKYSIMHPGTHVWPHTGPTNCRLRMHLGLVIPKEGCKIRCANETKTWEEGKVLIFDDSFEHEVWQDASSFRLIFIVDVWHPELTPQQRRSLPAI
inactive: erlotinib 0.003 | [1] -0.028 | [2] -0.013 | [3] 0.075 | [4] -0.011 | [5] 0.006 | [6] -0.022 | [7] -0.011 | [8] 0.01 | IRAK-1-4 Inhibitor I -0.016 | ibrutinib 0.015 | [9] -0.004 | ralimetinib -0.006 | [10] -0.001 | [11] -0.028 | [12] 0.052 | [13] 0.076 | [14] -0.025 | [15] 0.025 | [16] 0

ANKRD54 (UniProt Q6NXT1)
UniProt Q6NXT1, sequence (Q6NXT1 whole entry, looked up): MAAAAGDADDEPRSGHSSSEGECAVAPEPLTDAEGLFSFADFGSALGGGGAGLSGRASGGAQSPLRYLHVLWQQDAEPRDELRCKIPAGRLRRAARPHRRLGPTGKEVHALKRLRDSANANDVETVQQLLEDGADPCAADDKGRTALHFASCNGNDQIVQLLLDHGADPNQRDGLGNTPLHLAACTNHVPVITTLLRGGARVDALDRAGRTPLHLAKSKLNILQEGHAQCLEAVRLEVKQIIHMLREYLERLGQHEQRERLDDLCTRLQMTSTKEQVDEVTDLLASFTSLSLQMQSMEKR
inactive: erlotinib -0.005 | [1] 0.01 | [2] 0.122 | [3] -0.036 | [4] 0.025 | [5] 0.037 | [6] 0.02 | [7] 0.008 | [8] -0.035 | IRAK-1-4 Inhibitor I 0.003 | ibrutinib -0.054 | [9] -0.002 | ralimetinib 0.063 | [10] -0.006 | [11] 0.044 | [12] 0.003 | [13] 0.001 | [14] -0.006 | [15] 0.01 | [16] -0.023
